Experimental data from PubChem BioAssay (Tox21).
Several values for one entry are separate records, joined by “and”; a condition that tells them apart may be missing. Identical values can stand only once. Records with an inconclusive call do not appear. A call without a number means that no potency is given here. Some structures have more than one record in an assay (separate samples or runs), and their calls can disagree. Activity calls are given as the source filed them. Calls follow the shape of the dose curve; as a rule, active = well fitted curve in the direction sought with a large enough effect in the repeat runs; inconclusive = weak or mixed curves; inactive = no such curve, though single readings can be large; an effect the other way counts as inactive or inconclusive.

Test system: not listed separately
Assay: qHTS assay to identify aromatase inhibitors - cell viability counter screen (AID 743084);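 also: cells stimulated with testosterone during compound exposure; nearly all actives have a fitted effect of over 55% in size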
Settings: MCF-7 aro ERE viability, CellTiter-Fluor, 24 h; series mostly up to 70.3 µM
Potency is read from the fitted curve at half-maximal effect.

**Q.** With `C[C@]12C=CC(=O)C=C1CC[C@@H]1[C@@H]2[C@@H](O)C[C@@]2(C)[C@H]1CC[C@]2(O)C(=O)CO` as the molecule, how does the Potency read?
**A.** inactive

**Q.** With `Cc1ccc(S(=O)(=O)NC(=O)NN2CCCCCC2)cc1` as the molecule, how does the Potency read?
**A.** inactive

**Q.** For `Nc1ccc(O)c(C(=O)O)c1`, which Potency is on record?
**A.** inactive

**Q.** For `NC(=O)NC1NC(=O)NC1=O` (stereo unspecified), which Potency is on record?
**A.** inactive

**Q.** Which Potency does the source give for `OCCc1ccccc1` here?
**A.** inactive

**Q.** Which Potency does the source give for `CC(=O)NS(=O)(=O)c1ccc(N)cc1` here?
**A.** inactive

**Q.** With `O=C(O)c1cccc([N+](=O)[O-])c1` as the molecule, how does the Potency read?
**A.** inactive

**Q.** With `CCOc1ccc(NC(=O)CC(C)O)cc1` (stereo unspecified) as the molecule, how does the Potency read?
**A.** inactive

**Q.** Which Potency does the source give for `CC(O)CN(CCN(CC(C)O)CC(C)O)CC(C)O` (stereo unspecified) here?
**A.** inactive

**Q.** With `O=C(O)c1cc(N=Nc2ccc(S(=O)(=O)Nc3ccccn3)cc2)ccc1O` as the molecule, how does the Potency read?
**A.** 34.5 µM (active) and 30.6 µM (active)

**Q.** Which Potency does the source give for `NNC(=O)c1ccncc1` here?
**A.** inactive

**Q.** Which Potency does the source give for `O=c1ccc2ccccc2o1` here?
**A.** inactive

**Q.** Which Potency does the source give for `NC(=O)c1cnccn1` here?
**A.** inactive

**Q.** With `CC(=O)OCC(COC(C)=O)OC(C)=O` as the molecule, how does the Potency read?
**A.** inactive

**Q.** With `CCCCOC(=O)CC(CC(=O)OCCCC)(OC(C)=O)C(=O)OCCCC` as the molecule, how does the Potency read?
**A.** inactive

**Q.** For `O=C(O)CCCCC(=O)O`, which Potency is on record?
**A.** inactive

**Q.** For `O=C(O)CCCCCCCC(=O)O`, which Potency is on record?
**A.** inactive

**Q.** For `O=C(O)c1cccnc1`, which Potency is on record?
**A.** inactive

**Q.** For `O=C(O)CS`, which Potency is on record?
**A.** inactive

**Q.** With `C/C=C/c1ccc(OC)cc1` as the molecule, how does the Potency read?
**A.** inactive

**Q.** For `O=C(c1ccccc1)c1ccccc1`, which Potency is on record?
**A.** inactive

**Q.** With `CCCNC(=O)NS(=O)(=O)c1ccc(Cl)cc1` as the molecule, how does the Potency read?
**A.** inactive

**Q.** For `c1ccc2[nH]ccc2c1`, which Potency is on record?
**A.** inactive

**Q.** With `CC(=O)Nc1nnc(S(N)(=O)=O)s1` as the molecule, how does the Potency read?
**A.** inactive

**Q.** For `O=C1CN(/N=C/c2ccc([N+](=O)[O-])o2)C(=O)N1`, which Potency is on record?
**A.** 30.5 µM (active)

**Q.** For `O=C(O)CCC(=O)O`, which Potency is on record?
**A.** inactive

**Q.** Which Potency does the source give for `CCCN(CCC)S(=O)(=O)c1ccc(C(=O)O)cc1` here?
**A.** inactive

**Q.** For `CCCCC(CC)COC(=O)/C=C/c1ccc(OC)cc1` (stereo unspecified), which Potency is on record?
**A.** inactive

**Q.** Which Potency does the source give for `COc1ccc2[nH]cc(CCNC(C)=O)c2c1` here?
**A.** inactive

**Q.** For `Cn1c(=O)c2[nH]cnc2n(C)c1=O`, which Potency is on record?
**A.** inactive

**Q.** With `Nc1ccc(S(=O)(=O)Nc2nccs2)cc1` as the molecule, how does the Potency read?
**A.** inactive

**Q.** For `O=S(=O)(O)c1ccc2cc(O)ccc2c1`, which Potency is on record?
**A.** inactive

**Q.** Which Potency does the source give for `O=C1NC(=O)c2ccccc21` here?
**A.** inactive

**Q.** Which Potency does the source give for `CCCCC1C(=O)N(c2ccccc2)N(c2ccccc2)C1=O` here?
**A.** inactive

**Q.** For `Cc1cn([C@H]2C[C@H](N=[N+]=[N-])[C@@H](CO)O2)c(=O)[nH]c1=O`, which Potency is on record?
**A.** inactive

**Q.** For `Cc1ccc(O)cc1`, which Potency is on record?
**A.** inactive

Molecular target: Aryl hydrocarbon receptor (Homo sapiens) (UniProt P35869)
Assay: qHTS assay to identify small molecule that activate the aryl hydrocarbon receptor (AhR) signaling pathway (AID 743085); also: nearly all actives have a fitted effect of over 15% in size
Settings: HepG2 AhR-luc (HG2L7.5c1), luciferase, 24 h; series mostly up to 70.3 µM
Method in brief: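 Compounds were tested in HepG2 hepatocellular carcinoma cells harbouring a stably integrated luciferase gene under control of 20 DREs. Increased reporter signal after 24 h treatment at 37C was taken as AhR activation.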

Chain of Aryl hydrocarbon receptor (Homo sapiens) (P35869 whole entry, looked up): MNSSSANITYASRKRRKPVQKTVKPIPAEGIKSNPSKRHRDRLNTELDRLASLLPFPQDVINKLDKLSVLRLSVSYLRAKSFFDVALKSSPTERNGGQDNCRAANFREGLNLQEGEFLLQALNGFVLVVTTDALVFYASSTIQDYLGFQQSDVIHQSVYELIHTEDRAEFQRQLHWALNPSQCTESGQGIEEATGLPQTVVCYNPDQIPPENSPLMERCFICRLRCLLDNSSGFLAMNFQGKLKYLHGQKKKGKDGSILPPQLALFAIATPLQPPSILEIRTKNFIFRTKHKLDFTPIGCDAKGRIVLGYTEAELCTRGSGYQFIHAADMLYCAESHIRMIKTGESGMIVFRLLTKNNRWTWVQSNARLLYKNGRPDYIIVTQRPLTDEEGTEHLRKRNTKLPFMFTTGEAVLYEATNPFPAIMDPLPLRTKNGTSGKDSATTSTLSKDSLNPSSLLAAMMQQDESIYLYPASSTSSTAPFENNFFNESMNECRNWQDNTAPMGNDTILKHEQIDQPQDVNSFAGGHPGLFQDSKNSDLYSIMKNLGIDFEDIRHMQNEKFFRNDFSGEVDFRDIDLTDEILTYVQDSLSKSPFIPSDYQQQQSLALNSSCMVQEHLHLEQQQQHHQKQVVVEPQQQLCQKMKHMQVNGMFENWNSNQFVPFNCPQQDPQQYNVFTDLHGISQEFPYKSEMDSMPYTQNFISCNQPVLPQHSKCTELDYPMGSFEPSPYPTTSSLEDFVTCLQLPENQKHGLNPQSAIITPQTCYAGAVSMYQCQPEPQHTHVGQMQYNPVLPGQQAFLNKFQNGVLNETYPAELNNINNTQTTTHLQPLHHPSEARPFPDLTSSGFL

**Q.** Which Potency does the source give for `C[C@]12C=CC(=O)C=C1CC[C@@H]1[C@@H]2[C@@H](O)C[C@@]2(C)[C@H]1CC[C@]2(O)C(=O)CO` here?
**A.** inactive

**Q.** For `Cc1ccc(S(=O)(=O)NC(=O)NN2CCCCCC2)cc1`, which Potency is on record?
**A.** inactive

**Q.** With `Nc1ccc(O)c(C(=O)O)c1` as the molecule, how does the Potency read?
**A.** inactive

**Q.** Which Potency does the source give for `NC(=O)NC1NC(=O)NC1=O` (stereo unspecified) here?
**A.** inactive

**Q.** With `OCCc1ccccc1` as the molecule, how does the Potency read?
**A.** inactive

**Q.** Which Potency does the source give for `CC(=O)NS(=O)(=O)c1ccc(N)cc1` here?
**A.** inactive

**Q.** For `O=C(O)c1cccc([N+](=O)[O-])c1`, which Potency is on record?
**A.** inactive

**Q.** Which Potency does the source give for `CCOc1ccc(NC(=O)CC(C)O)cc1` (stereo unspecified) here?
**A.** inactive

**Q.** For `CC(O)CN(CCN(CC(C)O)CC(C)O)CC(C)O` (stereo unspecified), which Potency is on record?
**A.** inactive

**Q.** Which Potency does the source give for `O=C(O)c1cc(N=Nc2ccc(S(=O)(=O)Nc3ccccn3)cc2)ccc1O` here?
**A.** inactive

**Q.** For `NNC(=O)c1ccncc1`, which Potency is on record?
**A.** 13.3 µM (active)

**Q.** For `O=c1ccc2ccccc2o1`, which Potency is on record?
**A.** inactive

**Q.** Which Potency does the source give for `NC(=O)c1cnccn1` here?
**A.** inactive

**Q.** Which Potency does the source give for `CC(=O)OCC(COC(C)=O)OC(C)=O` here?
**A.** inactive and 67.7 µM (active)

**Q.** With `CCCCOC(=O)CC(CC(=O)OCCCC)(OC(C)=O)C(=O)OCCCC` as the molecule, how does the Potency read?
**A.** inactive

**Q.** Which Potency does the source give for `O=C(O)CCCCC(=O)O` here?
**A.** inactive

**Q.** Which Potency does the source give for `O=C(O)CCCCCCCC(=O)O` here?
**A.** inactive

**Q.** With `O=C(O)c1cccnc1` as the molecule, how does the Potency read?
**A.** inactive

**Q.** Which Potency does the source give for `O=C(O)CS` here?
**A.** inactive

**Q.** Which Potency does the source give for `C/C=C/c1ccc(OC)cc1` here?
**A.** inactive

**Q.** With `O=C(c1ccccc1)c1ccccc1` as the molecule, how does the Potency read?
**A.** inactive

**Q.** Which Potency does the source give for `CCCNC(=O)NS(=O)(=O)c1ccc(Cl)cc1` here?
**A.** inactive

**Q.** With `c1ccc2[nH]ccc2c1` as the molecule, how does the Potency read?
**A.** inactive and 30.1 µM (active) and 27.3 µM (active)

**Q.** For `CC(=O)Nc1nnc(S(N)(=O)=O)s1`, which Potency is on record?
**A.** inactive

**Q.** With `O=C1CN(/N=C/c2ccc([N+](=O)[O-])o2)C(=O)N1` as the molecule, how does the Potency read?
**A.** inactive

**Q.** Which Potency does the source give for `O=C(O)CCC(=O)O` here?
**A.** inactive

**Q.** For `CCCN(CCC)S(=O)(=O)c1ccc(C(=O)O)cc1`, which Potency is on record?
**A.** inactive

**Q.** With `CCCCC(CC)COC(=O)/C=C/c1ccc(OC)cc1` (stereo unspecified) as the molecule, how does the Potency read?
**A.** inactive

**Q.** Which Potency does the source give for `COc1ccc2[nH]cc(CCNC(C)=O)c2c1` here?
**A.** inactive

**Q.** For `Cn1c(=O)c2[nH]cnc2n(C)c1=O`, which Potency is on record?
**A.** inactive

**Q.** For `Nc1ccc(S(=O)(=O)Nc2nccs2)cc1`, which Potency is on record?
**A.** inactive

**Q.** For `O=S(=O)(O)c1ccc2cc(O)ccc2c1`, which Potency is on record?
**A.** inactive

**Q.** Which Potency does the source give for `O=C1NC(=O)c2ccccc21` here?
**A.** inactive

**Q.** Which Potency does the source give for `CCCCC1C(=O)N(c2ccccc2)N(c2ccccc2)C1=O` here?
**A.** inactive

**Q.** For `Cc1cn([C@H]2C[C@H](N=[N+]=[N-])[C@@H](CO)O2)c(=O)[nH]c1=O`, which Potency is on record?
**A.** inactive

**Q.** With `Cc1ccc(O)cc1` as the molecule, how does the Potency read?
**A.** inactive

Test system: not listed separately
Assay: qHTS assay to identify small molecule that activate the aryl hydrocarbon receptor (AhR) signaling pathway - cell viability counter screen (AID 743086); also: nearly all actives have a fitted effect of over 45% in size
Settings: HepG2-AhR-luc viability, CellTiter-Fluor, 24 h; series mostly up to 70.3 µM
Method in brief: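 Cytotoxicity counter screen: CellTiter-Fluor signal (30 min, 37 C) in 4000 HepG2 cells/well carrying the DRE-luciferase reporter, following 24 h compound exposure at 37 C.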

**Q.** Which Potency does the source give for `C[C@]12C=CC(=O)C=C1CC[C@@H]1[C@@H]2[C@@H](O)C[C@@]2(C)[C@H]1CC[C@]2(O)C(=O)CO` here?
**A.** inactive

**Q.** For `Cc1ccc(S(=O)(=O)NC(=O)NN2CCCCCC2)cc1`, which Potency is on record?
**A.** inactive

**Q.** With `Nc1ccc(O)c(C(=O)O)c1` as the molecule, how does the Potency read?
**A.** inactive

**Q.** With `NC(=O)NC1NC(=O)NC1=O` (stereo unspecified) as the molecule, how does the Potency read?
**A.** inactive

**Q.** Which Potency does the source give for `OCCc1ccccc1` here?
**A.** inactive

**Q.** For `CC(=O)NS(=O)(=O)c1ccc(N)cc1`, which Potency is on record?
**A.** inactive

**Q.** With `O=C(O)c1cccc([N+](=O)[O-])c1` as the molecule, how does the Potency read?
**A.** inactive

**Q.** With `CCOc1ccc(NC(=O)CC(C)O)cc1` (stereo unspecified) as the molecule, how does the Potency read?
**A.** inactive

**Q.** With `O=C(O)c1cc(N=Nc2ccc(S(=O)(=O)Nc3ccccn3)cc2)ccc1O` as the molecule, how does the Potency read?
**A.** inactive and 27.4 µM (active) and 30.6 µM (active)

**Q.** For `NNC(=O)c1ccncc1`, which Potency is on record?
**A.** inactive

**Q.** Which Potency does the source give for `O=c1ccc2ccccc2o1` here?
**A.** inactive

**Q.** Which Potency does the source give for `NC(=O)c1cnccn1` here?
**A.** inactive

**Q.** Which Potency does the source give for `CC(=O)OCC(COC(C)=O)OC(C)=O` here?
**A.** inactive

**Q.** For `CCCCOC(=O)CC(CC(=O)OCCCC)(OC(C)=O)C(=O)OCCCC`, which Potency is on record?
**A.** inactive

**Q.** Which Potency does the source give for `O=C(O)CCCCC(=O)O` here?
**A.** inactive

**Q.** Which Potency does the source give for `O=C(O)CCCCCCCC(=O)O` here?
**A.** inactive

**Q.** Which Potency does the source give for `O=C(O)c1cccnc1` here?
**A.** inactive

**Q.** Which Potency does the source give for `C/C=C/c1ccc(OC)cc1` here?
**A.** inactive

**Q.** Which Potency does the source give for `O=C(c1ccccc1)c1ccccc1` here?
**A.** inactive

**Q.** Which Potency does the source give for `CCCNC(=O)NS(=O)(=O)c1ccc(Cl)cc1` here?
**A.** inactive

**Q.** For `c1ccc2[nH]ccc2c1`, which Potency is on record?
**A.** inactive

**Q.** For `CC(=O)Nc1nnc(S(N)(=O)=O)s1`, which Potency is on record?
**A.** inactive

**Q.** With `O=C1CN(/N=C/c2ccc([N+](=O)[O-])o2)C(=O)N1` as the molecule, how does the Potency read?
**A.** 30.5 µM (active) and 48.6 µM (active)

**Q.** With `O=C(O)CCC(=O)O` as the molecule, how does the Potency read?
**A.** inactive

**Q.** For `CCCCC(CC)COC(=O)/C=C/c1ccc(OC)cc1` (stereo unspecified), which Potency is on record?
**A.** inactive

**Q.** For `Cn1c(=O)c2[nH]cnc2n(C)c1=O`, which Potency is on record?
**A.** inactive

**Q.** With `Nc1ccc(S(=O)(=O)Nc2nccs2)cc1` as the molecule, how does the Potency read?
**A.** inactive

**Q.** For `Cc1cn([C@H]2C[C@H](N=[N+]=[N-])[C@@H](CO)O2)c(=O)[nH]c1=O`, which Potency is on record?
**A.** inactive

**Q.** Which Potency does the source give for `Cc1ccc(O)cc1` here?
**A.** inactive
